Test results: PubChem BioAssay
The source made the active and inactive calls.

How the values were obtained:
[1] = optical density shifts of acrAB sulA E. coli – strain DRC41, OD650, 48 h, E. coli filamentation inducer project, primary screen (AID 1152); settings: higher = more signal, called active from +8 up or from −8 down;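 further: E. coli MC1000 strain DRC41 lacking acrAB efflux pump and sulA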
[2] = probe aLefty1 binding on compound microarray – biochemical, small-molecule microarray, 635/667 nm fluorescence, primary screen (AID 1153); settings: higher = more signal;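 further: score merges spot fluorescence with signal-to-noise ratio from the scanned slide images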
[3] = plasmodial surface anion channel blockers, osmotic lysis – cell-based, P. falciparum Indochina, OD700, 1 h, primary screen (AID 1154); settings: P. falciparum Indochina infected RBC osmotic lysis, higher = more signal, called active from +8 up or from −8 down
[4] = plasmodial surface anion channel blockers, osmotic lysis – cell-based, P. falciparum Indochina, OD700, 2 h, primary screen (AID 1155);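 further: lysis reports solute entry through the parasite surface anion channel PSAC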; settings: P. falciparum Indochina infected erythrocytes, higher = more signal, called active from +8 up or from −8 down
[5] = changes in parasitized red cell lysis, either direction – P. falciparum Indochina, OD700, 3 h, PSAC antagonist project, primary screen (AID 1156); settings: P. falciparum-infected erythrocytes, osmotic lysis, higher = more signal, called active from +8 up or from −8 down
[6] = plasmodial surface anion channel blockers, osmotic lysis – cell-based, P. falciparum Indochina, OD700, 18 h, primary screen (AID 1157); settings: P. falciparum Indochina infected erythrocytes, osmotic lysis OD700, 18 h; higher = more signal, called active from +8 up or from −8 down
[7] = S6 kinase pathway phospho-S6 level changes – cell-based, A549, cytoblot, luminescence, serum-stimulated, primary screen (AID 1158); settings: 5 h, higher = more signal;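 further: serum-stimulated A549 lung adenocarcinoma cells; signal is phosphorylated S6 detected by cytoblot immunostaining with HRP secondary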
[8] = target: NADPH oxidase 2 (Homo sapiens) (UniProt P04839); assay: compounds shifting NOX2 Amplex Red fluorescence – cell-based, HEK293-NOX2, PMA-stimulated, NOX inhibitor project, primary screen (AID 1159); settings: 45 min, higher = more signal, called active from +8 up or from −8 down; further: test concentration not given here
[9] = target: NADPH oxidase 4 (Homo sapiens) (UniProt Q9NPH5); assay: compounds shifting NOX4 Amplex Red fluorescence – cell-based, HEK293-NOX4, tetracycline-induced, NOX inhibitor project, primary screen (AID 1160); settings: HEK293-NOX4, Amplex Red H2O2 fluorescence, 45 min; higher = more signal, called active from +8 up or from −8 down
[10] = target: NADPH oxidase 5 (Homo sapiens) (UniProt Q96PH1); assay: compounds shifting NOX5 Amplex Red fluorescence – cell-based, HEK293-NOX5, NOX inhibitor project, primary screen (AID 1161); settings: HEK293-NOX5, ionomycin, 45 min, higher = more signal
[11] = compound effects on lung adenocarcinoma cell viability – A549, calcein-AM fluorescence, 48 h, basal, profiling panel (AID 1162); settings: higher = more signal; further: test concentration not given here
[12] = compound effects on differentiated 3T3-L1 adipocyte viability – cell-based, 3T3-L1 adipocytes, calcein-AM fluorescence, 48 h, basal, profiling panel (AID 1163); settings: 3T3-L1 adipocytes viability, higher = more signal; further: test concentration not given here
[13] = compound effects on hepatocellular carcinoma cell viability – HepG2, calcein-AM fluorescence, 48 h, basal, profiling panel (AID 1164); settings: higher = more signal; further: test concentration not given here
[14] = compound effects on multiple myeloma cell viability – MM1S, calcein-AM fluorescence, 48 h, basal, profiling panel (AID 1165); settings: higher = more signal;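 further: viability of MM1S multiple myeloma cells under basal unstimulated conditions; test concentration not given here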
[15] = calcein-AM signal in unstimulated myeloma cells – cell-based, calcein-AM fluorescence, 48 h, PK04 Diversity Set, profiling panel (AID 1166); settings: RPMI8226 myeloma viability, higher = more signal;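 further: cells grown under basal conditions without added stimulus; test concentration not given here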
[16] = JC-1 mitochondrial signal, unstimulated HepG2 cells – cell-based, JC-1 fluorescence, 24 h, 100 nL compound, profiling panel (AID 1167); settings: HepG2 mitochondrial potential, higher = more signal; further: test concentration not given here
[17] = JC-1 mitochondrial signal, unstimulated adipocytes – cell-based, JC-1 fluorescence, 3T3-L1 adipocytes, 24 h, 100 nL compound, profiling panel (AID 1168); settings: JC-1 mitochondrial fluorescence, higher = more signal, called active from +8 up or from −8 down; further: test concentration not given here
[18] = JC-1 mitochondrial signal, unstimulated myeloma cells – cell-based, JC-1 fluorescence, RPMI8226, 24 h, 100 nL compound, profiling panel (AID 1169); settings: JC-1 mitochondrial potential fluorescence, higher = more signal; further: test concentration not given here
[19] = JC-1 mitochondrial signal, unstimulated MM1S myeloma – cell-based, JC-1 fluorescence, 24 h, 100 nL compound, profiling panel (AID 1170); settings: MM1S mitochondrial potential, higher = more signal; further: test concentration not given here
[20] = resazurin metabolic signal in A549 cells – cell-based, resazurin fluorescence, 24 h, PK04 Diversity Set, profiling panel (AID 1171); settings: A549 viability, higher = more signal, called active from +8 up or from −8 down; further: test concentration not given here

NADPH oxidase 2 (Homo sapiens), sequence (P04839 whole entry, looked up): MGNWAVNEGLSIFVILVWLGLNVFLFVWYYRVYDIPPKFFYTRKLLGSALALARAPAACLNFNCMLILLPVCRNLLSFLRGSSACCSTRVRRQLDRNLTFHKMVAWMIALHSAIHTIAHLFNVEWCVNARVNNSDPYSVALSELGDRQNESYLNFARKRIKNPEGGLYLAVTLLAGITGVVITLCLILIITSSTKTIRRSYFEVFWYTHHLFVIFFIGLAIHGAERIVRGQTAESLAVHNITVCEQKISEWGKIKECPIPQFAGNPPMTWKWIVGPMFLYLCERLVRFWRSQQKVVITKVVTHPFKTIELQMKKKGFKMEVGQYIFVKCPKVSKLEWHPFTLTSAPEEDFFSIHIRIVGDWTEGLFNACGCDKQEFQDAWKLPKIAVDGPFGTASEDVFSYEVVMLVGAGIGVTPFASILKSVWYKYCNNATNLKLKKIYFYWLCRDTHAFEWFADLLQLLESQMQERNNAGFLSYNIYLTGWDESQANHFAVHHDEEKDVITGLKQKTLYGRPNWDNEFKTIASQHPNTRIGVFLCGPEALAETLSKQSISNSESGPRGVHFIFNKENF
NADPH oxidase 5 (Homo sapiens), sequence (Q96PH1 whole entry, looked up): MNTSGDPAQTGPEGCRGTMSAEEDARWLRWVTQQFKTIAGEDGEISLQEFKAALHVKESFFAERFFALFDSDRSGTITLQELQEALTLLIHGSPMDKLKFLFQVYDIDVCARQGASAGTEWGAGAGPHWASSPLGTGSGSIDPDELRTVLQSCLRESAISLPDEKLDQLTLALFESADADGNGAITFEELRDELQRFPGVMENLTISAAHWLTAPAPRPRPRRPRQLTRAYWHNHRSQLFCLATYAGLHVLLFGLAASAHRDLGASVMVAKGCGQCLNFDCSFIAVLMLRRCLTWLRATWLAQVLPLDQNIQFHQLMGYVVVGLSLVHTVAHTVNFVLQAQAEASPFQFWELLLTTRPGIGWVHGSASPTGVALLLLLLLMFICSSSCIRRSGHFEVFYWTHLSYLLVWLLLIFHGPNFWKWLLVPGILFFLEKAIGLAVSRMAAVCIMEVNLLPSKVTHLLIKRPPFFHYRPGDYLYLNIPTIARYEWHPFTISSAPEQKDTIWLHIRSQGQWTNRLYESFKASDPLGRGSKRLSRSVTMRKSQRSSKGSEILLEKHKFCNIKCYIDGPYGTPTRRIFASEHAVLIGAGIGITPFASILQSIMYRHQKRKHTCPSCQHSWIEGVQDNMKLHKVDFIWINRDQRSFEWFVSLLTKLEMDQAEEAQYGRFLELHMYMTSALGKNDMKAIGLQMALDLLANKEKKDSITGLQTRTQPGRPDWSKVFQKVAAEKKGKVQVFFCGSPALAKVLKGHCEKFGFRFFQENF
NADPH oxidase 4 (Homo sapiens), sequence (Q9NPH5 whole entry, looked up): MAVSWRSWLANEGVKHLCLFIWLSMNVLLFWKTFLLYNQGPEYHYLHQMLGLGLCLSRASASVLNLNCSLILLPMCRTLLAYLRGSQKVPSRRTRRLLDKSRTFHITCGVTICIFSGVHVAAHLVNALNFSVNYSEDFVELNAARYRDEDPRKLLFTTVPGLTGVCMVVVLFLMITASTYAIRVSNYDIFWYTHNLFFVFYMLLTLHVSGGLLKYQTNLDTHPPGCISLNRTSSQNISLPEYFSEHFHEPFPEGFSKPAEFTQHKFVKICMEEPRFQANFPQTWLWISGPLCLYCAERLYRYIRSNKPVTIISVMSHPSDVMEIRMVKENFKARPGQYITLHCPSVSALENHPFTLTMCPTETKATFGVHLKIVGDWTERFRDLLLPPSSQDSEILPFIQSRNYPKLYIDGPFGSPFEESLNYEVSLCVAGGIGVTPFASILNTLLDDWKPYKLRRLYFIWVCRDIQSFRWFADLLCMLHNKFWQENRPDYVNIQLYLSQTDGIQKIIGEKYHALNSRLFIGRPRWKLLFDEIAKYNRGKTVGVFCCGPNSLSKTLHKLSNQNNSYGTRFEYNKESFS

Row | Compound | z-score [1] | composite z-score [2] | z-score [3] | z-score [4] | z-score [5] | z-score [6] | z-score [7] | z-score [8] | z-score [9] | z-score [10] | z-score [11] | z-score [12] | z-score [13] | z-score [14] | z-score [15] | z-score [16] | z-score [17] | z-score [18] | z-score [19] | z-score [20]
1 | C[C@]1(C(=O)NCC(F)(F)F)c2ccccc2C(=O)N(Cc2ccc(OC(F)(F)F)cc2)[C@H]1c1ccc(CO)cc1 | -0.831 (inactive) | -0.284 | 2.58 (inactive) | 0.295 (inactive) | 3.67 (inactive) | 0.451 (inactive) | -0.32 | 1.45 (inactive) | -0.0975 (inactive) | -1.45 | 0.377 | 0.194 | 0.334 | 0.0863 | -1.37 | 0.756 | -0.235 (inactive) | 1.04 | 0.157 | 0.0382 (inactive)
2 | COc1ccc(C#Cc2ccc3c(c2)[C@]2(C(=O)N3)[C@H](C(=O)Nc3nc4ccccc4s3)[C@H]3C(=O)O[C@H](c4ccccc4)[C@H](c4ccccc4)N3[C@@H]2c2ccc(OCCO)cc2)cc1 | -0.368 (inactive) | -0.0186 | 2.85 (inactive) | 1.41 (inactive) | -0.521 (inactive) | 0.81 (inactive) | 0.13 | 0.578 (inactive) | 0.0813 (inactive) | -1.04 | -0.255 | 0.183 | 0.044 | -2.63 | -0.988 | -3.48 | -1.95 (inactive) | -1.21 | -2.1 | 0.135 (inactive)
3 | O=C1O[C@@H](c2ccccc2)[C@@H](c2ccccc2)N2[C@@H](c3ccc(O)cc3)[C@]3(C(=O)Nc4ccc(C#CC5=CCCCC5)cc43)[C@@H](C(=O)N3CCCCCCC3)[C@H]12 | 1.3 (inactive) | 2.57 | -0.781 (inactive) | -1.2 (inactive) | -0.993 (inactive) | -2.4 (inactive) | 2.98 | 0.682 (inactive) | 0.597 (inactive) | 1.56 | -0.361 | 0.967 | 0.606 | 0.212 | -1.72 | 0.41 | 0.571 (inactive) | -0.527 | 0.135 | -0.77 (inactive)
4 | [N-]=[N+]=NCc1ccccc1C[C@]1(C(=O)N2CCOCC2)N=C(c2ccc(OCCCO)cc2)O[C@H]1c1ccccc1CN=[N+]=[N-] | 0.341 (inactive) | 1.15 | 17.5 (active) | 3.97 (inactive) | 2.79 (inactive) | 1.15 (inactive) | 1.02 | -0.647 (inactive) | 0.782 (inactive) | 2.13 | 0.869 | 0.577 | 0.74 | -1.47 | -2.29 | 1.24 | 1.04 (inactive) | -1.18 | 0.233 | -0.768 (inactive)
5 | Cc1ccc(S[C@]2(C(=O)NCCN3CCOCC3)CC(=O)N(C3CCCCC3)[C@@H]2c2ccc(CO)cc2I)cc1 | 0.465 (inactive) | -0.174 | 6.63 (inactive) | 0.86 (inactive) | 1.68 (inactive) | 0.622 (inactive) | -0.439 | 0.832 (inactive) | 0.11 (inactive) | 2.6 | 0.312 | 0.0138 | 0.293 | -2.42 | -2.46 | 2.54 | 0.11 (inactive) | -0.457 | -1.53 | 2.04 (inactive)
6 | COc1ccc(NC(=O)O[C@H]2[C@H](OC(=O)Nc3ccc4c(c3)OCO4)[C@H](OC(=O)Nc3ccc4c(c3)OCO4)[C@@H](OC)O[C@@H]2CO)cc1 | -0.723 (inactive) | 0.114 | 13.7 (active) | 1.26 (inactive) | 0.99 (inactive) | 0.597 (inactive) | -0.0897 | -1.54 (inactive) | -0.399 (inactive) | -1.64 | -0.798 | 0.568 | -0.54 | -0.714 | -0.983 | -0.0127 | -0.213 (inactive) | -0.685 | -1.19 | -0.339 (inactive)
7 | COc1ccccc1CN1C(=O)c2ccccc2[C@@H](C(=O)NCCCN(C)C)[C@@H]1c1ccc(CO)cc1 | 1.21 (inactive) | -0.552 | 2.02 (inactive) | -0.141 (inactive) | 0.445 (inactive) | -0.583 (inactive) | 0.506 | 0.676 (inactive) | -0.436 (inactive) | -2.04 | 1.29 | 0.608 | 1.07 | 0.376 | 0.0552 | 3.31 | 0.629 (inactive) | 0.262 | 0.325 | 0.997 (inactive)
8 | O=C1C2C=CC(C(O)C(c3ccccc3)c3ccccc3)N(Nc3ccccc3)C2C(=O)N1c1ccccc1 (stereo not given) | -0.606 (inactive) | 0.591 | 1.85 (inactive) | 1.71 (inactive) | 0.331 (inactive) | 1.41 (inactive) | -1.25 | -1.72 (inactive) | -4.94 (inactive) | -2.54 | 0.758 | -0.835 | 1.82 | 0.032 | -0.213 | -0.335 | -1.64 (inactive) | -0.305 | -0.401 | -0.876 (inactive)
9 | COCCCN1C(=O)[C@@]2(Cc3ccccc31)c1ccccc1C(=O)N(Cc1ccccc1OC)[C@H]2c1ccc(CO)cc1 | 0.168 (inactive) | 0.193 | 0.883 (inactive) | 0.216 (inactive) | 0.0049 (inactive) | -0.185 (inactive) | 0.592 | 0.0278 (inactive) | 0.545 (inactive) | 1.41 | -0.609 | 1.12 | -0.95 | -0.492 | -0.452 | -0.499 | -0.722 (inactive) | 0.695 | -0.0862 | -0.458 (inactive)
